This passage reports inhibition results from PubChem BioAssay AID1566 (Sanford-Burnham Center for Chemical Genomics, 2009).

The whole screen tested about 290,000 compounds, of which about 1,800 (0.62%) were called active. No stated cut-off is given here; in the data, active means inhibition above about 50%; inactive means the rest. The entries come from a sample that favours actives as a whole. Peptide text beside a SMILES is read from it. * marks the point of attachment. OBn = c1ccc(CO*)cc1

This experiment can be described thus: NOD2 signaling inhibitors, cell-based, luminescence, uHTS, HEK293 (AID 1566). The note with it: HEK293 NOD2/NF-kB luciferase reporter, at 4 µM, active compounds read high.
Take `COc1ccc(S(=O)(=O)N(CC(=O)N2CCN(C)CC2)c2ccc(C)cc2)cc1Br`: the inhibition was -9.5% (inactive).

`COc1ccc(NC(=O)C23CC4CC(C2)CC(n2cnc(Br)n2)(C4)C3)cc1OC`: the inhibition was -17.8% (inactive).

Regarding `CC(C)(C)c1ccc(C(=O)Nc2ccc(CC(=O)O)cc2)o1`, the inhibition is 71.6% (active).

For the molecule `CCCCCCCC(=O)N/N=C/c1ccc([N+](=O)[O-])o1`, the inhibition was 16.9% (inactive).

Take `OCCC1CN(Cc2cccn2-c2ccccn2)CCN1C1CCCCC1` (stereo unspecified): the inhibition is -19.4% (inactive).

In the case of `Cc1cc(OCC(=O)NCCc2ccc(S(N)(=O)=O)cc2)c2c(C)c(C)c(=O)oc2c1`, the inhibition was 8.3% (inactive).

Turning to `Cc1cc(NC(=O)CSc2ccc3c(c2)OCCO3)no1`, the inhibition was 14.9% (inactive).

On to `Cc1ccc(S(=O)(=O)N(CC(=O)NCCSCc2ccco2)c2ccc(F)cc2)cc1`, for which the inhibition is -2.2% (inactive).

`O=C(N/N=C/c1cc([N+](=O)[O-])ccc1O)C12CC3CC(CC(C3)C1)C2`: the inhibition was 15% (inactive).

`O=C(CNC(=O)C1COc2ccccc2O1)N/N=C\c1ccccc1Cl` (stereo unspecified): the inhibition is 19.9% (inactive).

Turning to `CN(C)/N=C/C=C1\CC/C(=C\c2ccc(Br)cc2)C1=O`, the inhibition is -21.2% (inactive).

As for `Cc1ncc(CO)c(CNc2ccc(Oc3ccccc3)cc2)c1O`, the inhibition was 50.4% (active).

As to `Cc1c(Br)c([N+](=O)[O-])nn1CC(=O)Nc1ccc2nc3n(c(=O)c2c1)CCCC3`, the inhibition is 17.3% (inactive).

Consider `CCS(=O)(=O)N1CCN(c2ncnc3sc(C)c(C)c23)CC1`, for which the inhibition was 18% (inactive).

Consider `Cc1ccccc1CSc1nc2ccccc2c(=O)[nH]1`, for which the inhibition was -3.5% (inactive).

Take `CN(C)Cc1c(O)ccc2c(-c3ccccc3)cc(=O)oc12`: the inhibition is 1.4% (inactive).

With `Cc1ccc(-c2nc(CS(=O)CC(=O)NCCCN3CCN(Cc4ccccc4)CC3)c(C)o2)cc1` (stereo unspecified), the inhibition was 28.9% (inactive).

For the molecule `COc1ccc(S(=O)(=O)N(CC(=O)NCc2ccccn2)Cc2ccccc2)cc1`, the inhibition is -13.2% (inactive).

Consider `CN=c1scc(-c2cccs2)n1/N=C/c1ccc(O)c(O)c1O`, for which the inhibition is -25.9% (inactive).

With `Nc1cccc(Oc2ccc3c(c2)C(=O)NC3=O)c1`, the inhibition was -12.7% (inactive).

`NC(=O)CC(NC(=O)Cc1ccc(Br)cc1)c1ccc(NCCN2CCOCC2)c([N+](=O)[O-])c1` (stereo unspecified): the inhibition is -1.2% (inactive).

With `O=C(CCSCc1cccc(Cl)c1)NCCC1=CCCCC1`, the inhibition was 12.1% (inactive).

`Cc1cc(NC(=O)CN(C)S(=O)(=O)c2cccc(Cl)c2)no1`: the inhibition is 0.9% (inactive).

In the case of `O=C1CCCN2N=C(SCC(=O)Nc3cccc(F)c3)SC2=N1`, the inhibition is -16.8% (inactive).

`COc1ccc(CNC(=O)c2ccc3ccccc3n2)cc1`: the inhibition is 0.9% (inactive).

Consider `CCC(C)(C)NC(=O)C1CC(=O)N(CCc2ccc(F)cc2)C1` (stereo unspecified), for which the inhibition was 12.1% (inactive).

For `O=C(c1ccncc1)c1ccc(NS(=O)(=O)c2ccc(Br)s2)cc1`, the inhibition was 23.1% (inactive).

For `CC(=O)c1c(C)[nH]c(C(=O)Nc2nc(C)cs2)c1C`, the inhibition was -21.9% (inactive).

In the case of `COc1ccccc1OCC(=O)NC1CCCCCC1`, the inhibition is 10.3% (inactive).

As to `CCSC1=C(C#N)C2(CCCCC2)C(C#N)C(=O)N1` (stereo unspecified), the inhibition was 10.3% (inactive).

Turning to `COc1ccc(-n2c(C)cc(C(=O)COC(=O)c3cc(NC(=O)c4cccs4)c(OC)c(OC)c3)c2C)cc1`, the inhibition is 12.4% (inactive).

On to `Cc1cccc(C2(c3cccc(C)c3)CC2C(=O)Nc2ccc([N+](=O)[O-])cc2O)c1` (stereo unspecified), for which the inhibition is 48.8% (inactive).

For `CCCn1ncc(CN2CCCC(C(=O)c3cccc(OC(C)C)c3)C2)c1C` (stereo unspecified), the inhibition is -35.2% (inactive).

Consider `CC(=O)NCC(=O)N[C@@H](CC(=O)OCc1ccccc1)C(=O)OCc1ccccc1` (Ac-Gly-Asp(OBn)-OBn), for which the inhibition is 15.4% (inactive).

Turning to `CCOc1ccc(-n2c(N)c(-c3nc4ccccc4[nH]3)sc2=S)cc1`, the inhibition was 9.9% (inactive).

Take `COc1cc2c(cc1OC)C(COc1ccc([N+](=O)[O-])cc1)N(C(C)=O)CC2` (stereo unspecified): the inhibition is 60.6% (active).

Turning to `COc1cc(C(=O)Nc2scc(-c3ccccc3)c2C(=O)O)cc(OC)c1OC`, the inhibition is 13.6% (inactive).

Take `Cc1ccc(C(=O)O/N=C(/c2nonc2N)N(C)C)cc1`: the inhibition is 12.2% (inactive).

In the case of `O=[N+]([O-])c1cc(Cc2ccccc2)cc(C=Nc2ccc(N3CCOCC3)cc2)c1O`, the inhibition is 11.1% (inactive).

Take `N#CC1=C(SCC(=O)NC2CC2)NC(=O)C(C#N)C12CCCCC2` (stereo unspecified): the inhibition is -1.6% (inactive).

For `Cc1ccc(NS(=O)(=O)c2ccc(-c3cnc(C4CC4)o3)cc2)cc1`, the inhibition was -3.1% (inactive).

For `CCC(=O)NC(c1ccc(C)cc1)c1ccc2cccnc2c1O` (stereo unspecified), the inhibition was 70% (active).

For `N#CCSc1nc(Nc2ccc3c(c2)OCO3)c2ccccc2n1`, the inhibition was 22% (inactive).

As for `CCc1ccc(NC(=S)N2CCC(NC(=O)c3ccccc3)CC2)cc1`, the inhibition was 7.4% (inactive).

As for `CCC(C(=O)NCCCN1CCCCCC1)n1nc(C)c2sc3ccccc3c2c1=O` (stereo unspecified), the inhibition is -40.3% (inactive).

For the molecule `COc1ccc2cc3cc(C(=O)NCCC(C)C)oc3nc2c1`, the inhibition was 10.4% (inactive).

For `COc1ccc(/C(C)=N/NC(=O)c2nnn(-c3nonc3N)c2-c2ccccc2)cc1`, the inhibition is 6.5% (inactive).

Turning to `CN1C=CC(=C2C(=O)c3ccccc3C2=O)C=C1`, the inhibition was -99% (inactive).

For `COc1cc(SC)ccc1C(=O)Nc1nc(C)cc(C)n1`, the inhibition was 10.5% (inactive).

Regarding `CC(C)Cc1nc(N2CCN(C(=O)c3ccco3)CC2)c(C#N)c2c1CCCC2`, the inhibition was 23.8% (inactive).

As for `COc1cc(OC)c(OC)cc1/C=C1\CCC(C2CCCC2)C1=O` (stereo unspecified), the inhibition is 27% (inactive).

As for `Cc1cc(C(=O)Nc2ccccc2C(=O)O)ccc1NC(=O)COc1cccc(C)c1C`, the inhibition is 47.7% (inactive).

As for `CCc1cc(=O)oc2cc(C)cc(OCC(=O)C(C)(C)C)c12`, the inhibition is 8.9% (inactive).

As for `Cc1nnc(SCc2nnc(-c3ccc(Cl)cc3)o2)n1-c1ccccc1`, the inhibition was -2.6% (inactive).

For the molecule `CCCCCC(=O)N/N=C/c1ccc([N+](=O)[O-])o1`, the inhibition was 28.5% (inactive).

For `COc1ccc(OC)c(N2C(=O)CC(C(C)c3ccccc3)C2=O)c1` (stereo unspecified), the inhibition was 9.7% (inactive).
